Reference: PubChem BioAssay (NCI)
Several values for one entry are separate records, joined by “and”; a condition that tells them apart may be missing. Equal values may be shown once. The panel holds about 83,000 compounds, 20% with a hit somewhere; the sample as a whole holds those more often.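 For each line, cells grew in 96-well plates with the test compound present at a single concentration for 48 hours.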 More than one record can exist for a structure, and the calls need not agree. Activity calls are given as the source filed them. The calls were made as follows: active = growth percent below 10; inactive = the rest.

Experiments:
Test in all cases: NCI-60 one-dose screen, 48 h (100 = growth as untreated, 0 = no growth, -100 = all killed)
Details in all cases: 10 µM unless noted
[1] = tested on: NCI-H23 lung
[2] = tested on: NCI-H226 lung
[3] = tested on: NCI-H322M lung
[4] = tested on: HOP-62 NSCLC
[5] = tested on: NCI-H460 lung
[6] = tested on: HOP-92 NSCLC
[7] = tested on: NCI-H522 lung
[8] = tested on: A549/ATCC NSCLC
[9] = tested on: 786-0 renal
[10] = tested on: COLO 205 colon
[11] = tested on: DU-145 prostate
[12] = tested on: K-562 leukemia
[13] = tested on: MALME-3M melanoma
[14] = tested on: MDA-MB-231 breast
[15] = tested on: RXF 393 renal
[16] = tested on: SF-268 CNS
[17] = tested on: SF-295 CNS
[18] = tested on: SF-539 CNS
[19] = tested on: UACC-257 melanoma
[20] = tested on: M14 melanoma

| SMILES | growth [1] | growth [2] | growth [3] | growth [4] | growth [5] | growth [6] | growth [7] | growth [8] | growth [9] | growth [10] | growth [11] | growth [12] | growth [13] | growth [14] | growth [15] | growth [16] | growth [17] | growth [18] | growth [19] | growth [20] |
| --- | --- | --- | --- | --- | --- | --- | --- | --- | --- | --- | --- | --- | --- | --- | --- | --- | --- | --- | --- | --- |
| CCOc1ccc2c(S(=O)(=O)O)cccc2c1[N+](=O)[O-] | 94.5% (inactive) and 102% (inactive) | 97.1% (inactive) and 94% (inactive) | 102% (inactive) and 104% (inactive) | 102% (inactive) and 105% (inactive) | 99.1% (inactive) and 105% (inactive) | 104% (inactive) and 78.3% (inactive) | 99.7% (inactive) and 122% (inactive) | 97.2% (inactive) and 101% (inactive) | 113% (inactive) and 111% (inactive) | 107% (inactive) and 103% (inactive) | 104% (inactive) and 116% (inactive) | 101% (inactive) and 88.4% (inactive) | 106% (inactive) and 101% (inactive) | 106% (inactive) and 110% (inactive) | 114% (inactive) and 100% (inactive) | 99.1% (inactive) and 96.2% (inactive) | 104% (inactive) and 107% (inactive) | 102% (inactive) and 107% (inactive) | 114% (inactive) and 100% (inactive) | 108% (inactive) and 99.6% (inactive) |
| CCOC(=O)Nc1nc2ccccc2[nH]1 | 102% (inactive) and 56.7% (inactive) | 104% (inactive) and 71.9% (inactive) | 107% (inactive) and 72.2% (inactive) | 106% (inactive) and 53.4% (inactive) | 106% (inactive) and 22.4% (inactive) | 104% (inactive) and 62.5% (inactive) | 95.6% (inactive) and 46.8% (inactive) | 102% (inactive) and 55.4% (inactive) | 98.5% (inactive) and 39% (inactive) | 119% (inactive) and 37.7% (inactive) | 121% (inactive) and 38.4% (inactive) | 103% (inactive) and 7.77% (active) | 101% (inactive) and 52.5% (inactive) | 110% (inactive) and 64% (inactive) | 118% (inactive) and 66.3% (inactive) | 115% (inactive) and 48.8% (inactive) | 101% (inactive) and 8.06% (active) | 105% (inactive) and 28.5% (inactive) | 93.2% (inactive) and 58% (inactive) | 105% (inactive) and 22.4% (inactive) |
| CCOC(=O)C(C(=O)OCC)C(c1ccccc1)N1CCN(c2ccccc2)CC1 (stereo not given) | 107% (inactive) and 114% (inactive) | 112% (inactive) and 96.9% (inactive) | 93.3% (inactive) and 107% (inactive) | 116% (inactive) and 105% (inactive) | 116% (inactive) and 109% (inactive) | 98.1% (inactive) and 86.6% (inactive) | 89.7% (inactive) and 88% (inactive) | 99.3% (inactive) and 83.2% (inactive) | 104% (inactive) and 102% (inactive) | 114% (inactive) and 124% (inactive) | 127% (inactive) and 109% (inactive) | 120% (inactive) and 93.5% (inactive) | 92.2% (inactive) | 109% (inactive) and 125% (inactive) | 102% (inactive) and 97.6% (inactive) | 110% (inactive) and 100% (inactive) | 108% (inactive) and 105% (inactive) | 111% (inactive) and 118% (inactive) | 98.6% (inactive) and 100% (inactive) | 102% (inactive) and 103% (inactive) |
| Fc1ccccc1Nc1n[nH]c(=S)s1 | 108% (inactive) | 107% (inactive) | 128% (inactive) | 108% (inactive) | 109% (inactive) | 100% (inactive) | 108% (inactive) | 101% (inactive) | 101% (inactive) | 108% (inactive) | 110% (inactive) | 107% (inactive) | 127% (inactive) | 109% (inactive) | 116% (inactive) | 91.5% (inactive) | 126% (inactive) | 105% (inactive) | 103% (inactive) | 109% (inactive) |
| O=[N+]([O-])c1ccccc1/C=N\Nc1ccccc1 | 75.3% (inactive) and 88.1% (inactive) | 89.4% (inactive) and 97.8% (inactive) | 86.5% (inactive) and 78.3% (inactive) | 90% (inactive) and 90.6% (inactive) | 91.2% (inactive) and 97.4% (inactive) | 72.2% (inactive) | 68.2% (inactive) and 62.3% (inactive) | 81.4% (inactive) and 81.6% (inactive) | 86.6% (inactive) and 101% (inactive) | 94.4% (inactive) and 105% (inactive) | 97.7% (inactive) and 103% (inactive) | 37.9% (inactive) and 40.2% (inactive) | 98.7% (inactive) and 116% (inactive) | 74.1% (inactive) and 65% (inactive) | 110% (inactive) and 105% (inactive) | 78.5% (inactive) and 89.5% (inactive) | 102% (inactive) and 76.9% (inactive) | 88.1% (inactive) and 106% (inactive) | 94.3% (inactive) and 103% (inactive) | 50.1% (inactive) and 70.9% (inactive) |
| CC1=CCC2CC1C2(C)C (stereo not given) | 80.7% (inactive) and 93.5% (inactive) | 101% (inactive) and 97.7% (inactive) | 92.4% (inactive) and 94.8% (inactive) | 82.8% (inactive) and 68.9% (inactive) | 106% (inactive) and 102% (inactive) | 75.5% (inactive) and 121% (inactive) | 92.9% (inactive) and 39.9% (inactive) | 94.3% (inactive) and 83.6% (inactive) | 101% (inactive) and 98.6% (inactive) | 89.2% (inactive) and 103% (inactive) | 98.6% (inactive) and 112% (inactive) | 102% (inactive) and 98.4% (inactive) | 101% (inactive) and 127% (inactive) | 95.8% (inactive) and 96.9% (inactive) | 102% (inactive) and 71% (inactive) | 115% (inactive) and 94.1% (inactive) | 94.2% (inactive) and 106% (inactive) | 102% (inactive) | -8.84% (active) and 108% (inactive) | 98.3% (inactive) and 90.3% (inactive) |
| O=C(O)C1C2C=CC(C2)C1C(=O)O (stereo not given) | 104% (inactive) and 30.6% (inactive) and 111% (inactive) | 105% (inactive) and 38.6% (inactive) and 91.2% (inactive) | 99.3% (inactive) and 38.9% (inactive) and 104% (inactive) | 114% (inactive) and 30.1% (inactive) and 92.8% (inactive) | 104% (inactive) and 13.9% (inactive) and 105% (inactive) | 98.6% (inactive) and 98.2% (inactive) | 87.1% (inactive) and 102% (inactive) | 93.5% (inactive) and 13.4% (inactive) and 97.7% (inactive) | 105% (inactive) and 28.3% (inactive) and 104% (inactive) | 115% (inactive) and 46.9% (inactive) and 118% (inactive) | 113% (inactive) and 33% (inactive) and 117% (inactive) | 107% (inactive) and 21.5% (inactive) and 95.5% (inactive) | 109% (inactive) and 70% (inactive) | 101% (inactive) and 66.9% (inactive) and 124% (inactive) | 116% (inactive) and 38.8% (inactive) and 96.9% (inactive) | 115% (inactive) and 38.7% (inactive) and 105% (inactive) | 101% (inactive) and 9.77% (active) | 113% (inactive) and 27.8% (inactive) and 99.6% (inactive) | 99.8% (inactive) and 35.6% (inactive) and 97.9% (inactive) | 115% (inactive) and 39.1% (inactive) and 105% (inactive) |
| OC1CCC(Oc2cccc3cnc(Nc4ccc5nc[nH]c5c4)nc23)CC1 (stereo not given) | -21.5% (active) and 25.5% (inactive) | 9.66% (active) and 31.6% (inactive) | 12.2% (inactive) and 50.6% (inactive) | -24.5% (active) and 5.23% (active) | 4.89% (active) and 25.8% (inactive) | 14.2% (inactive) and 40.3% (inactive) | -21.9% (active) and 54% (inactive) | -9.62% (active) and 28.9% (inactive) | 15.5% (inactive) and 38.8% (inactive) | -30.1% (active) and 34.8% (inactive) | 13.2% (inactive) and 48% (inactive) | 9.4% (active) and 54% (inactive) | -8.81% (active) and 86.7% (inactive) | 2.87% (active) and 44.5% (inactive) | -16.8% (active) and 23% (inactive) | 1.49% (active) and 45.4% (inactive) | 13.1% (inactive) and 62.2% (inactive) | -34.1% (active) and 32% (inactive) | -24.7% (active) and 44.8% (inactive) | -9.41% (active) and 49.1% (inactive) |
